Most compounds without a hit are left out; they make up all but 9.5% or so of the library.
NPSR antagonist – neuropeptide S receptor (human) antagonism, cAMP; CHO-NPSR cells, cAMP TR-FRET, antagonist mode; Potency, µM (titrated, usually from 38.3 µM), inactives show top-dose activity change, negative = inhibition, actives largely listed as inhibitors; hit rate 1% among 220,000; further: nearly all actives have a fitted effect of over 50% in size
Target sequence (Q6W5P4 whole entry, looked up): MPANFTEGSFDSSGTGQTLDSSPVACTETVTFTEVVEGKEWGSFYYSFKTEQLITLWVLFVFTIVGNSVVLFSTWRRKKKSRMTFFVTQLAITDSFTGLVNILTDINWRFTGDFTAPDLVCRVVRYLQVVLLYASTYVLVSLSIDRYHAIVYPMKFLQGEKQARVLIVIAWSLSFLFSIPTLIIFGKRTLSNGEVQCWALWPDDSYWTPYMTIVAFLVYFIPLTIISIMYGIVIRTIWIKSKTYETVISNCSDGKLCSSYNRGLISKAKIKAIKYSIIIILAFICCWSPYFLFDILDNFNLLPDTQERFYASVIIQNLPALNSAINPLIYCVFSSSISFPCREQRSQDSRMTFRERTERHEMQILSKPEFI
Tau fibril ThT – blocks human tau fibril formation measured by thioflavin T; recombinant tau K18 P301L, heparin-induced fibrillization, ThT fluorescence; hit rate 2.1% among 270,000; Potency, µM (highest dose often 57.4 µM), for inactives: at the top dose activity, negative = inhibition, hits mostly inhibitors; AID 1460; further: nearly all actives have a fitted effect of over 55% in size
Target sequence (P10636 561-689 P618L limits assumed): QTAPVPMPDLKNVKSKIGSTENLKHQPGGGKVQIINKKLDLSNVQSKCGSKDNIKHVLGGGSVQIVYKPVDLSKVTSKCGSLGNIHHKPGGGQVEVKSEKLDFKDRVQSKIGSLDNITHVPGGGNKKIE
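Recombinant human tau K18 fragment […] carrying P301L, 15 uM unlabeled plus 0.24 uM Alexa 594-labeled, was fibrillized with 20 uM heparin in 100 mM sodium acetate pH 7 for 6 hr at 37 C; 30 uM ThT fluorescence read after 1 hr.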
HPGD inh – blocks human HPGD enzyme activity; purified HPGD, NADH fluorescence kinetic, PGE2 substrate; hit rate 4.3% among 150,000; AID 894; Potency, µM, for the others: at the top dose activity change, negative = inhibition, actives largely listed as inhibitors; active means well fitted inhibition curve with a large enough effect, not every such curve was filed as active; inconclusive means small, poorly fitted or top-dose-only effect, or another doubt; inactive means no such curve, though single readings can be large or run the other way
Target sequence (P15428 whole entry, looked up): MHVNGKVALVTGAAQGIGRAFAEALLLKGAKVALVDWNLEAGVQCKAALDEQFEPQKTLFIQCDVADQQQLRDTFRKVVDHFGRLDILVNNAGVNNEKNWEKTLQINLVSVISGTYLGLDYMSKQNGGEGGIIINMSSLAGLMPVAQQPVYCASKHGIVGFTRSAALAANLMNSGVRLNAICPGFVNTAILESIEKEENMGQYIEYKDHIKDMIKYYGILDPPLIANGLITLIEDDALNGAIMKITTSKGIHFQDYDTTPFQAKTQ
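NADH formation kinetics: reaction with 30 uM PGE2 and 1 mM NAD+ (final), 20 nM enzyme, Tris-HCl pH 8 with Tween 20, after 15 min compound preincubation at room temperature. Fluorescence change, last versus first of five reads.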
Tau fluor counter – counter-screen for tau fibril formation inhibitors. tau K18 P301L Alexa594 fluorescence, heparin fibrillization. Potency, µM (doses to about 57.7 µM), inactives show at the top dose activity change, negative = decrease. hit rate 0.93% among 280,000. AID 1463; further: nearly all actives have a fitted effect of over 55% in size
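Human tau K18 P301L (15 uM unlabeled, 0.24 uM Alexa 594-labeled) in 100 mM sodium acetate pH 7 with 20 uM heparin, 6 hr at 37 C. ThT 30 uM added, 1 hr ambient; Alexa 594 FP and total fluorescence read at 555/632 nm.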
Tau fibril FP – inhibitors of human tau fibril formation; P10636; hit rate 0.39% among 280,000; Potency, µM (doses to about 57.7 µM), for inactives: at the highest dose activity, negative = inhibition, most hits filed as inhibitors; K18 P301L tau heparin fibrillization, Alexa594 FP, 6 h; AID 1468; further: nearly all actives have a fitted effect of over 55% in size
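Steps: dispense K18 P301L tau (15 uM plus 0.24 uM Alexa 594 tracer, final) in pH 7 sodium acetate; add compound; add heparin (20 uM final); incubate 6 hr, 37 C; add ThT (30 uM final); after 1 hr ambient, read FP.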
ALDH1A1 block – inhibitors of human aldehyde dehydrogenase 1A1 | P00352 | Purified ALDH1A1, NADH fluorescence, propionaldehyde substrate | Potency, µM (doses to about 75.3 µM), for inactives: at the top dose activity, negative = inhibition, hits mostly inhibitors | hit rate 7.3% among 220,000; active means well fitted inhibition curve with a large enough effect, not every such curve was filed as active; inconclusive means small, poorly fitted or top-dose-only effect, or another doubt; inactive means no such curve, though single readings can be large or run the other way;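 further: plate controls were no enzyme wells and a reference inhibitor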
* marks the source's active call; other numbers are inactive results; ? = inconclusive; nt = no result given; [ ] = remark or other dose. Unless noted, the call rests on the fitted dose curve; in most records, active means well fitted curve in the direction sought with a large enough effect; inconclusive means small, poorly fitted or top-dose-only effect, or another doubt; inactive means no such curve, though single readings can be large; an effect the other way counts as inactive or inconclusive. Unless noted, on the % scale 0 is the no-effect control and ±100 the full control effect; potency means the concentration at half of the fitted maximal effect.

SMILES | NPSR antagonist | Tau fibril ThT | HPGD inh | Tau fluor counter | Tau fibril FP | ALDH1A1 block
CCOC(=O)c1cc(S(=O)(=O)NCc2ccccc2)[nH]n1 | nt | -9% | nt | -7% | -3% | nt
CCc1ccc(CNC(=O)CCN2C(=O)COc3ccccc32)cc1 | nt | -4% | nt | -14% | 1% | nt
CC(C)(C)NC(=O)CSc1nc2ccc(NC(=O)CSc3nnnn3Cc3ccccc3)cc2s1 | ? | -18% | 8.9µM* | ? | ? | 4µM*
Nc1c(C(=O)Nc2ccc(F)cc2)sc(=S)n1-c1ccccc1F | -22% | -17% | nt | -9% | -14% | 13µM*
COc1ccc2ccc3c(c2c1)N=CC1(O3)N(C)c2ccccc2C1(C)C (stereo unspecified) | -39% | 10µM* | ? | ? | 22µM* | 13µM*
CC(C)CCC[C@@H](C)[C@@H]1CC[C@@H]2[C@H]3CC[C@H]4C[C@@H](N)CC[C@@]4(C)[C@@H]3CC[C@]21C | nt | nt | -3% | nt | nt | 14%[13.5 µM]
COc1ccccc1N=Cc1c(C)[nH]n(-c2ccc(C)cc2C)c1=O | -8% | -17% | nt | 7%[2.34 µM] | -3%[2.34 µM] | ?
CNc1cc(-c2ccccc2C(F)(F)F)ncn1 | nt | nt | nt | nt | nt | 3%
COc1ccc(NCc2nnc(SCC(=O)c3ccc(C)cc3)o2)cc1 | -11%[46.1 µM] | ? | -23% | -25% | -4% | 28µM*
NCCCN1CCOCC1 | 4%[46.1 µM] | 2% | -2% | 0% | 4% | 11%
CC(C)CCNC(=O)C(=O)Nc1c2c(nn1-c1ccc(Cl)cc1)CSC2 | nt | 0% | nt | 6% | -7% | nt
CCC1=C2CC[C@H]3C(=O)N(c4ccccc4)C(=O)[C@H]3[C@H]2[C@@]2(Cc3ccccc3)C(=NCc3ccccc3)OC(=O)N2C1=O | nt | -5% | -4% | -6% | 4% | -2%
Cc1ccc(NC2=C(N3CCOCC3)C(=O)c3ccccc3C2=O)cc1 | 4%[46.1 µM] | ? | ? | ? | ? | ?
COc1ccc(Nc2cc(C)nc3nc(C)nn23)c(OC)c1 | 11% | -9% | 8.9µM* | -9% | 4% | 1%
Cc1noc(/C=C/Nc2ccc(F)cc2F)c1[N+](=O)[O-] | -36% | 3.2µM* | nt | -18% | 0% | 1.3µM*
COc1ccc(OCc2n(CC(=O)OC3CC(C)CCC3C(C)C)c3ccccc3[n+]2C)cc1 (stereo unspecified) | 10µM* | nt | nt | 0%[0.0958 µM] | 0%[0.0958 µM] | nt
O=C(Cc1ccccc1)NNC(=O)Nc1cccc(Cl)c1 | 7%[46.1 µM] | 2% | -7% | -3% | -3% | 5%
Cc1ccc2nc(-c3ccc(NC(=O)CN4C(=O)c5ccccc5C4=O)cc3)sc2c1 | -56% | 3% | ? | -3% | 6% | ?
COc1ccc(C(CC(=O)Nc2cc(OC)c(OC)c(OC)c2)N2Cc3ccccc3C2=O)cc1 (stereo unspecified) | nt | -13% | nt | ? | 10% | nt
O=C(CNC(=O)c1ccccc1Cl)OCc1cc(=O)n2ccsc2n1 | nt | -5% | nt | -3% | -4% | nt
CNC(=O)c1c(NC(=O)c2nc(SCc3ccc(C)cc3)ncc2Cl)sc2c1CCCC2 | nt | -1% | nt | -1% | -5% | nt
CC1(C)CC(=O)C(C=NCCN2CCN(C3CC(=O)N(c4cccc(Br)c4)C3=O)CC2)=C(O)C1 (stereo unspecified) | 24% | -4% | nt | -4% | -5% | 25µM*
CCCCN(Cc1ccccc1)C(=O)CCN1C(=O)C2C3C=CC(C3)C2C1=O (stereo unspecified) | -7% | -1% | nt | 0% | 3% | 2.2µM*
COc1ccc(C(=O)N(O)c2ccccc2)cc1 | nt | -12% | ? | -7% | 1% | -7%
COc1cc(Nc2nc(SCc3ccccc3Cl)nc3ccccc23)cc(OC)c1 | nt | ? | nt | ? | 11µM* | nt
SMILES | NPSR antagonist | Tau fibril ThT | HPGD inh | Tau fluor counter | Tau fibril FP | ALDH1A1 block
COC(=O)CSC1=C(C#N)C(c2ccc(Cl)cc2)C(C(=O)OC)C(=O)N1 (stereo unspecified) | 3%[46.1 µM] | -1% | nt | 1% | 2% | -8%
O=C(CCNc1ccc(F)c(Cl)c1)c1ccco1 | -26%[46.1 µM] | -17% | -7% | -11% | 3% | 3.5µM*
O=C(CCS(=O)(=O)Cc1ccccc1)N1CCc2ccccc2C1 | -12%[46.1 µM] | -13% | -5% | -11% | -9% | ?
Cc1cc(-c2nnc(SCC(=O)Nc3ccccc3C(F)(F)F)o2)c(C)n1-c1ccccc1 | -4%[46.1 µM] | -10% | -15% | -4% | 11% | 11µM*
CC(C)Cn1c(N)c(C(=O)COC(=O)c2ccc([N+](=O)[O-])o2)c(=O)n(C)c1=O | -4% | -3% | nt | -7% | -12% | 18µM*
CNC(=O)c1nnsc1S(=O)c1ccc(Cl)cc1 (stereo unspecified) | -45% | ? | nt | -4% | ? | 22µM*
O=C(NCCn1cc(SCc2ccccc2F)c2ccccc21)c1cccs1 | nt | ? | nt | ? | -16% | nt
COCCCNC(=O)/C=C/c1cccc(Cl)c1 | -1%[46.1 µM] | -11% | 28µM* | -11% | -7% | 1%
O=C1C=C(N2CCCCC2)C2(CCCCC2)O1 | 3% | -4% | nt | 9% | 6% | 10µM*
NC(=O)COC(=O)CNC(=O)c1sc2ccccc2c1Cl | -7% | -1% | nt | -4% | 4% | 22µM*
Cc1ccc(C(=O)O)cc1-n1c(C)cc(C=O)c1C | 4% | 0% | nt | 5% | 1% | 2µM*
CCOc1ccc(NC(=O)c2ccc(CNc3c(N4CCCC4)c(=O)c3=O)cc2)cc1 | 0% | nt | nt | -5% | 3% | nt
CCN(CC)S(=O)(=O)c1ccc(N2CCOCC2)c(NS(=O)(=O)c2ccc(C(C)C)cc2)c1 | 14% | -4% | -4% | -4% | -1% | -2%
COc1ccc(NC(=O)N2CC[C@@]3(CCCNC3)C2)cc1 | nt | nt | -4% | nt | nt | 14µM*
O=C(Oc1ccc2c(c1)OCO2)c1cc2c(s1)CCC2 | -26%[46.1 µM] | -8% | 22µM* | -2% | 5% | -14%
CCOC(=O)c1[nH]c(C)c(CCC(=O)Nc2c(C)cc(C)cc2C)c1C | nt | 1% | nt | 7% | -4% | nt
COC(=O)c1sccc1NC(=S)N1CCCCC1 | ? | -3% | ? | -2% | -8% | 7.9µM*
COc1ccc([N+](=O)[O-])cc1NC(=O)C(C)Sc1nc(C)c(C)c(C)n1 (stereo unspecified) | -10% | -15% | -19% | ? | 13% | 0%
CN(C)c1cccc2c1C(=O)c1ccccc1C2=O | -20% | ? | -6% | ? | 1% | ?
O=C(CN1CCN(c2ncccn2)CC1)NCCC1=CCCCC1 | -10%[46.1 µM] | -2% | -16% | -1% | 3% | -15%

Screening results (PubChem BioAssay)
